CRFBP-R2 agonist – agonists of CRF-BP/CRF-R2 complex, primary screen, cell-based, HEK293, calcium dye fluorescence, uHTS | CRF-binding protein / CRF receptor 2 complex (human) | calcium dye fluorescence (FLIPR); percent of saturating CRF peptide response | activation, % at 13.2 µM | 0.46% of 350,000 active;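 active means activation of at least 50%, plus an integration ratio under a set limit after plate pattern correction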;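 further: plate controls were neutral control wells without compound for no effect and CRF at EC100 for full effect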
IDE cell inh – human IDE inhibitors in live cells, primary screen, fluorescence polarization, HEK cells, FAbetaB substrate. Insulin-degrading enzyme (Homo sapiens), P14735. FAbetaB cleavage. inhibition, % at 5.59 µM. 0.41% of 320,000 active;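 active means percent inhibition above the average of all tested compounds plus 3 SD, set per screening campaign, cut at about 16% in these data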;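 further: IDE supplied by intact live HEK cells; FP after avidin binding of uncleaved biotin substrate so inhibition keeps polarization high; 0% = DMSO wells and 100% = 60 µM reference IDE inhibitor Ii1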
Target sequence (P14735 whole entry, looked up): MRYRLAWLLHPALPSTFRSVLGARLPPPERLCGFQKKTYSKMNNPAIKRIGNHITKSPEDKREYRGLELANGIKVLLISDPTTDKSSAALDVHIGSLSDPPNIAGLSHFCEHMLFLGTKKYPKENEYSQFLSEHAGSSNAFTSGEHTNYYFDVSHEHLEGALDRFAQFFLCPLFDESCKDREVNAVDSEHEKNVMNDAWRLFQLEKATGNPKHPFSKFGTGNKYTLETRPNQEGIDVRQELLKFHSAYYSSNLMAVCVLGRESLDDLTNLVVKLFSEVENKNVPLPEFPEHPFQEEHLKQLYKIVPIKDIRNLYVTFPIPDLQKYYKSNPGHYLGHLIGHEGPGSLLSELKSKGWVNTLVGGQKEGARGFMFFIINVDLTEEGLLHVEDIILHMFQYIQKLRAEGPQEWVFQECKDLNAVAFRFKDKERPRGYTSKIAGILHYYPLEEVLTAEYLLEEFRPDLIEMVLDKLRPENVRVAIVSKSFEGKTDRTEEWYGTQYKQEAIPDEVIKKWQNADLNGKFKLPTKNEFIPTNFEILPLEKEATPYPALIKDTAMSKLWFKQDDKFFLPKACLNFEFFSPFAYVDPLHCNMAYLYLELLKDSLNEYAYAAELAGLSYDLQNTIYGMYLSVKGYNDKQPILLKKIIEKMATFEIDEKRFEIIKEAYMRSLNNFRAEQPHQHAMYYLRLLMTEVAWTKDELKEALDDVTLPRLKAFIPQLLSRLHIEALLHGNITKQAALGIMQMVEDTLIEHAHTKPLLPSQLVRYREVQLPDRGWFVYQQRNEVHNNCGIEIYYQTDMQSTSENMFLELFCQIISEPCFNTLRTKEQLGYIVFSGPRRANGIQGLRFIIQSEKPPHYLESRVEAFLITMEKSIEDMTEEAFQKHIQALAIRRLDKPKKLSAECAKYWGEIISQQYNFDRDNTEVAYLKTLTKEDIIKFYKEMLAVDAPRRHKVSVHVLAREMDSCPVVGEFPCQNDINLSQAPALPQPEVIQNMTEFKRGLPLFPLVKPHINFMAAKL
cardiac RTF act – cardiac RTF calcium sensitivity activators, primary screen, biochemical, IANBD-TnC fluorescence, EC20 calcium; Troponin I, cardiac muscle (Homo sapiens) + Troponin T, cardiac muscle (Homo sapiens) + …; IANBD-labeled TnC RTF fluorescence at EC20 calcium; 0% EC20 calcium, 100% full calcium; activation, % at 7.2 µM; 0.24% of 340,000 active; AID 493008, 2010;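 active means activation above the mean over all tested compounds plus 3 SD, cut at about 30% in these data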;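 further: rise in fluorescence read as greater calcium sensitivity of cardiac thin filaments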
Cardiac RTF inh – cardiac RTF calcium sensitivity inhibitors, primary screen, biochemical, IANBD-TnC fluorescence, EC70 calcium. IANBD-labeled cardiac RTF, Ca2+ fluorescence. inhibition, % at 7.15 µM. 0.12% of 340,000 active. AID 493244, 2011;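 active means inhibition above the mean inhibition of all tested compounds plus 3 SD, cut at about 17% in these data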;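 further: assay run at fixed EC70 calcium of 1.6 mM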
IDE act – human IDE activators in live cells, primary screen, fluorescence polarization, HEK cells, FAbeta-B substrate. activation, % at 5.96 µM. FAbeta-B cleavage; 0% vehicle, 100% cell-free pure enzyme wells. 0.073% of 340,000 active. Insulin-degrading enzyme (Homo sapiens), P14735;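 active means activation above the mean of all tested compounds plus 3 SD, set per screening campaign, cut at about 17% in these data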
TPT1 inh – Candida albicans TPT1 enzyme inhibitors, primary screen, biochemical, fluorescence polarization. recombinant caTPT1, FP RNA substrate dephosphorylation. tRNA 2'-phosphotransferase TPT1 (Candida albicans SC5314). 0.81% of 300,000 active. inhibition, % at 5 µM;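 active means inhibition above the mean of all tested compounds plus 3 SD, set per screening campaign, cut at about 24% in these data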;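 further: plate controls were DMSO alone for no effect and ferristatin control at 100 nM for full effect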
IDE cell inh cf – human IDE inhibitors in live cells, confirmation, fluorescence polarization, HEK cells, FAbetaB substrate; inhibition, % at 5.59 µM; AID 435028, 2010; shares compounds with IDE cell inh; 51% of 1,200 active; FAbetaB cleavage;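 active means mean inhibition across triplicate wells above the cutoff set by the earlier primary insulin-degrading enzyme screen, cut at about 16% in these data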;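 further: 0% = DMSO wells and 100% = 60 µM reference IDE inhibitor Ii1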
HEK293 tox – cytotoxicity in HEK cells, cytotoxicity control for IDE inhibitor project, cell-based, luminescence | shares compounds with IDE cell inh | HEK293 cytotoxicity, ATP luminescence | inhibition, % at 5.59 µM | 28% of 1,200 active | AID 449730, 2010; in the data active means inhibition above about 22%;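 further: 0% = vehicle wells and 100% = reference cytotoxic drug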
Active calls of the source: *; i = inactive; x = no result shown; + = active, no number. The list is not random: actives were taken first. Their share in the collection is about 1.5%.

SMILES | CRFBP-R2 agonist | IDE cell inh | cardiac RTF act | Cardiac RTF inh | IDE act | TPT1 inh | IDE cell inh cf | HEK293 tox
O=C(COC(=O)c1n[nH]c(=O)c2ccccc12)Nc1ccccc1 | 0 | x | -7 | -3 | 6 | x | x | x
COc1ccc(/C=C/C(=O)OCC(=O)NCc2ccco2)cc1OC | 0 | 5 | 0 | -20 | 2 | 1 | x | x
Nc1c(SCCC(=O)O)ccc2c1C(=O)c1ccccc1C2=O | -8 | 17* | -1 | -4 | -3 | -8 | 11 | 14
CC(=O)c1c(C)[nH]c(C(=O)CN2C(=O)NC(C)(c3ccc4c(c3)OCO4)C2=O)c1C (stereo not given) | 5 | 5 | -2 | -1 | 3 | -2 | x | x
N#C/C(=C\c1ccccn1)c1nc2ccccc2s1 | 82* | 28* | 60* | -59 | -60 | 23 | 46* | 17
Cc1nc2ccccc2c(=O)n1-c1ccc(NS(=O)(=O)c2ccc(F)cc2)cc1 | -2 | 22* | -1 | -3 | -9 | -3 | 6 | 10
COc1cc(SSc2cc(OC)cc([N+](=O)[O-])c2N)c(N)c([N+](=O)[O-])c1 | 0 | 21* | 9 | -1 | -27 | -3 | 18* | 24*
O=C(CSc1nc2[nH]ncc2c(=O)n1-c1ccccc1Cl)N1CCCC1 | -3 | 18* | 6 | -13 | -10 | -2 | 7 | 8
O=S(=O)(Cc1ccccc1)Oc1ccccc1 | 0 | 1 | -4 | -5 | 1 | 0 | x | x
CCOc1ccc2nc(SCC3CC3(Cl)Cl)[nH]c2c1 (stereo not given) | 0 | 16* | 8 | 7 | 5 | 1 | 4 | 29*
Cc1ccc2[nH]c3c(NCc4ccco4)ncnc3c2c1 | -3 | 65* | 4 | -4 | -54 | 0 | 53* | 53*
C=CCNC(=O)c1onc(CSc2ccc(F)c(F)c2)c1C(=O)NCC=C | -1 | 2 | 6 | -10 | -10 | -2 | x | x
COc1ccc(CN(C(=O)c2snc(C(N)=O)c2N)C(C(=O)NC2CCCC2)c2ccc(OC)cc2)cc1 (stereo not given) | -1 | 0 | -6 | 5 | 4 | -1 | x | x
CC(C)(C)c1cc(CCC(=O)Nc2ccncc2)cc(C(C)(C)C)c1O | -1 | -1 | -3 | -4 | 1 | 0 | x | x
CC1=CC(c2ccc(Cl)cc2)n2nc(N3C(=O)CCC3=O)nc2N1 (stereo not given) | -1 | 4 | 3 | -4 | 1 | -1 | x | x
O=c1c2cc(F)ccc2sn1-c1ccc(F)cc1 | 28 | 35* | 2 | 2 | -22 | x | 18* | 42*
CCCOc1ccc(C(=O)NNC(=S)NC(C)=O)cc1 | -1 | 0 | 1 | 8 | 1 | 0 | x | x
CCC(C)(C)n1nnnc1C(c1ccc2ncccc2c1)N1CCN(c2nc3ccccc3s2)CC1 (stereo not given) | -2 | 18* | 2 | 0 | -10 | -1 | 11 | 26*
C=CCn1c(O)c(N=NC(=S)Nc2cccc(C)c2)c2ccccc21 | -1 | 24* | -1 | 16 | -4 | -1 | 2 | 82*
CSc1nc2ccc(NC(=O)NC(=O)c3c(F)cccc3F)cc2s1 | 1 | 7 | 0 | 0 | 2 | 0 | x | x
Cc1[nH]c(=O)[nH]c(=S)c1C(=O)Nc1ccc(Cl)c(Cl)c1 | -1 | 26* | 0 | -3 | -13 | -1 | 2 | 11
CCCCOc1ncnc2c1[nH]c1ccc(F)cc12 | 0 | 30* | 2 | -3 | -31 | 2 | 12 | 70*
COc1ccc(-c2nnc3ccc(SCC(=O)Nc4nc5ccccc5s4)nn23)cc1OC | 3 | 18* | 4 | 1 | -24 | 3 | 5 | 11
Cc1cccc(N2CCN(C(=O)CCn3c(=O)[nH]c4ccsc4c3=O)CC2C)c1 (stereo not given) | 0 | 24* | -4 | 0 | -14 | -3 | 16 | 9
CCN1CCc2c(sc(NC(=O)c3ccc(C(=O)c4ccccc4)cc3)c2C(N)=O)C1 | 10 | 4 | 3 | 1 | -5 | 11 | x | x
SMILES | CRFBP-R2 agonist | IDE cell inh | cardiac RTF act | Cardiac RTF inh | IDE act | TPT1 inh | IDE cell inh cf | HEK293 tox
O=S(=O)(NCC1CCCO1)c1ccc(Cl)nc1 (stereo not given) | -2 | -3 | 4 | -4 | 8 | -1 | x | x
Cc1c2ccccc2nc2c(F)c(NC(C)C)c(F)c(F)c12 | 2 | 6 | 17 | -31 | 5 | -74 | x | x
Fc1ccc(OCCCCN2CCOCC2)cc1 | 1 | 1 | 2 | 1 | 3 | -1 | x | x
CCCCc1nn2c(N)c(/C=C3\C=Nc4ccccc43)c(=O)nc2s1 | -2 | -2 | -2 | 8 | 0 | 5 | x | x
CC1Cc2nc(SCC(=O)Nc3ccc(F)cc3)n(C)c(=O)c2S1 (stereo not given) | -4 | 7 | -5 | 0 | 6 | 0 | x | x
CCNC1=C(Cl)C(=O)c2ccccc2C1=O | -2 | -1 | 1 | -11 | 5 | -3 | x | x
Cc1ccc(/C=C/C(=O)NC(=S)Nc2ccc(S(=O)(=O)Nc3cc(C)on3)cc2)cc1 | 0 | 25* | -10 | 11 | -10 | -1 | 21* | 8
Cc1cccc(N2CCN(C(=O)NCc3ccc(F)cc3)CC2)c1C | 0 | 3 | 5 | -6 | 0 | -1 | x | x
C=CCn1c(O)c(N=NC(=S)Nc2ccccc2F)c2ccccc21 | -2 | 4 | 4 | -11 | -6 | -2 | x | x
O=C(CSCc1ccc(Br)cc1)NCCc1ccccc1 | -1 | -10 | -3 | 0 | 5 | 0 | x | x
CCc1ccc(CN2CCC(Oc3cc(C(=O)NC4CC4)ccc3OC)CC2)cc1 | 0 | x | x | x | x | x | x | x
N#CC1=C(N)NC(=S)C(C(N)=O)C1c1ccccc1F (stereo not given) | 1 | 27* | 1 | -7 | -8 | -5 | 11 | 6
Cc1cccc(N2C(=O)c3cccc4c(N)ccc(c34)C2=O)c1 | 268* | 73* | + | i | -43 | -71 | 96* | 4
Cc1nn(C)c(Sc2ccccc2N)c1[N+](=O)[O-] | 0 | 28* | -1 | -2 | -5 | 1 | 4 | 5

Compound activity (PubChem BioAssay)
